From PubChem BioAssay (NCI) come the findings set out here.

SMILES strings stand for the structures. Compounds without any hit were thinned out: in the full panel of roughly 83,000, 20% have a hit.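 Activity criterion: percent growth below 10, measured after cells in 96-well plates were exposed to a single compound concentration for 48 hours.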 A number with no mark means an inactive call. The source made the active and inactive calls.

Test systems include HCT-15 colon; HT29 colon; SNB-19 CNS; U251 CNS; PC-3 prostate; SK-MEL-5 melanoma; UACC-62 melanoma; SK-MEL-28 melanoma; EKVX NSCLC; SN12C renal; UO-31 renal; TK-10 renal; ACHN renal; CAKI-1 renal; A498 renal; MOLT-4 leukemia; LOX IMVI melanoma; SK-MEL-2 melanoma; CCRF-CEM leukemia.
What all share (assay): NCI-60 one-dose screen, 48 h (100 = growth as untreated, 0 = no growth, -100 = all killed)
Conditions in all cases: 10 µM unless noted

Take `COc1cccc(-c2cc3c(O)cc(C#N)cc3[nH]2)c1`: the growth in the experiment with HCT-15 colon was 80.9%; in the experiment on HT29 colon, 94.6%; in the experiment on SNB-19 CNS, 93.1%; in the experiment on U251 CNS it was 85.3%; in the experiment on PC-3 prostate, 81.8%; in the experiment on SK-MEL-5 melanoma it was 82.1%. The growth in the experiment on UACC-62 melanoma is 70.9%; in the experiment on SK-MEL-28 melanoma, 97.8%; in the experiment on EKVX NSCLC, 77.8%; in the experiment on SN12C renal, 66.1%; in the experiment with UO-31 renal, 106%; with TK-10 renal, 97.9%. Further, the growth is 87.6% with ACHN renal, 88.4% in the experiment on CAKI-1 renal, 71.7% with A498 renal and 81.8% in the experiment with MOLT-4 leukemia.

For `CN1CCN(CCCOc2ccc3nc(Nc4ccc(Cl)c(C(F)(F)F)c4)ccc3c2)CC1`, the growth is 2.44% (active) in the experiment with HCT-15 colon; -37.5% (active) in the experiment on HT29 colon; 66% in the experiment with SNB-19 CNS; 23.3% in the experiment on U251 CNS; 40.6% in the experiment on PC-3 prostate; 76.9% in the experiment with SK-MEL-5 melanoma. Further, the growth in the experiment on LOX IMVI melanoma is -83.7% (active); in the experiment with SK-MEL-2 melanoma, 89.9%; with EKVX NSCLC, 71.8%; in the experiment on SN12C renal, 63.9%; with UO-31 renal, 69.6%; with TK-10 renal, 75.9%. For the same compound, the growth in the experiment on ACHN renal is 55.9%; in the experiment with CAKI-1 renal, 83.8%; with CCRF-CEM leukemia it was 17.6%; with MOLT-4 leukemia, 19.1%.

On to `COc1cccc(CC(C)=C(c2ccc(OCCN(C)C)cc2)c2ccc(OCCN(C)C)cc2)c1`, for which the growth in the experiment with HCT-15 colon was -37.8% (active); in the experiment on HT29 colon it was -72.7% (active); with SNB-19 CNS, 15.2%; in the experiment with U251 CNS, -77.8% (active); with PC-3 prostate, 15.6%; with SK-MEL-5 melanoma, -95.1% (active). Also, the growth is -90.7% (active) in the experiment on UACC-62 melanoma; 14% with SK-MEL-2 melanoma; 62% in the experiment with EKVX NSCLC; -12.2% (active) with SN12C renal; -91.3% (active) in the experiment on UO-31 renal; -15.2% (active) in the experiment with TK-10 renal. Besides, the growth in the experiment on ACHN renal was -82.4% (active); in the experiment with A498 renal, 76.8%; with CCRF-CEM leukemia, -19.5% (active); in the experiment on MOLT-4 leukemia, -25.5% (active).

For `CN(C)CCCN(c1nc(C(Cl)(Cl)Cl)ns1)c1nc(C(Cl)(Cl)Cl)ns1`, the growth was 41.2% with HCT-15 colon; 0.235% (active) in the experiment on HT29 colon; 64.2% in the experiment on SNB-19 CNS; 27.4% in the experiment on U251 CNS; 22.2% in the experiment on PC-3 prostate; 1.86% (active) in the experiment on UACC-62 melanoma. In addition, the growth is -31.4% (active) with LOX IMVI melanoma; 51.9% in the experiment with SK-MEL-28 melanoma; 47% with SK-MEL-2 melanoma; 55.1% with EKVX NSCLC; 41.8% in the experiment on SN12C renal; -84.7% (active) in the experiment with UO-31 renal. In addition, the growth with TK-10 renal was 63.5%; in the experiment on ACHN renal it was 54.6%; in the experiment on CAKI-1 renal, 43.9%; with A498 renal it was 73.7%; in the experiment with CCRF-CEM leukemia, 30.3%; with MOLT-4 leukemia, 3.33% (active).

As for `COc1ccc(-c2ccc(-c3ccc(C(=N)N)s3)s2)cc1Cl`, the growth with HCT-15 colon is -76% (active); in the experiment with HT29 colon, -84% (active); with SNB-19 CNS, 35.2%; with U251 CNS it was -86.2% (active); with PC-3 prostate it was -92% (active); in the experiment on SK-MEL-5 melanoma, 67.5%. The growth with UACC-62 melanoma was -92.1% (active); in the experiment with SK-MEL-28 melanoma, 90.1%; with SK-MEL-2 melanoma it was 96.2%; in the experiment on EKVX NSCLC, 70.1%; in the experiment with SN12C renal, -83.7% (active); in the experiment on UO-31 renal, 81.4%. Also, the growth with CAKI-1 renal was 68.3%; in the experiment on A498 renal it was 65.3%; in the experiment on CCRF-CEM leukemia, -31.2% (active); with MOLT-4 leukemia it was -57.3% (active).

Turning to `COc1ccc(/C=C2\Oc3cc(OCCCN4CCCC4)ccc3C2=O)c(OC)c1`, the growth with HCT-15 colon is 17.8%; with HT29 colon, 10.2%; in the experiment with SNB-19 CNS, 74.4%; in the experiment with U251 CNS it was 54.4%; with PC-3 prostate, 66.8%; with UACC-62 melanoma it was 99.3%. For the same compound, the growth in the experiment on LOX IMVI melanoma was -27.7% (active); with SK-MEL-28 melanoma, 105%; in the experiment with SK-MEL-2 melanoma, 103%; in the experiment with EKVX NSCLC, 96.1%; in the experiment with SN12C renal it was 91.8%; in the experiment on UO-31 renal it was 74.9%. In addition, the growth was 103% in the experiment with TK-10 renal; 91.4% with ACHN renal; 91.9% in the experiment with CAKI-1 renal; 11.9% with CCRF-CEM leukemia; 32.7% in the experiment on MOLT-4 leukemia.

For the compound `COc1ccc(Nc2ncccc2C(=O)NCc2cn(Cc3cccc(Oc4ccccc4)c3)nn2)c(OC)c1`, the growth in the experiment on HCT-15 colon is 26.1%; in the experiment on HT29 colon, 3.15% (active); in the experiment on SNB-19 CNS, 44.5%; in the experiment on U251 CNS it was 30.2%; in the experiment with PC-3 prostate, 43.9%; in the experiment on SK-MEL-5 melanoma, 23%. Further, the growth with UACC-62 melanoma was 33.9%; in the experiment with SK-MEL-28 melanoma, 61.8%; in the experiment on EKVX NSCLC it was 46.5%; with SN12C renal, 33.7%; in the experiment with UO-31 renal, 48%; in the experiment on TK-10 renal, 64.5%. Further, the growth was 48% in the experiment with ACHN renal, 44.8% with CAKI-1 renal, -3.05% (active) with A498 renal and 40% in the experiment with MOLT-4 leukemia.

With `COc1cc(-c2nc(N=Nc3c(O)[nH]c4ccc(Br)cc34)[nH]c(=O)c2C#N)cc(OC)c1OC`, the growth is 98.6% in the experiment with HCT-15 colon; 106% in the experiment with HT29 colon; 100% in the experiment with SNB-19 CNS; 99.7% with U251 CNS; 98.8% in the experiment with PC-3 prostate; 96.1% with UACC-62 melanoma. Further, the growth was 98.2% with LOX IMVI melanoma; 111% in the experiment with SK-MEL-28 melanoma; 102% in the experiment with SK-MEL-2 melanoma; 100% in the experiment on EKVX NSCLC; 97.4% in the experiment on SN12C renal; 90% in the experiment on UO-31 renal. The growth was 101% with ACHN renal, 91.1% in the experiment with CAKI-1 renal, 94.5% in the experiment on CCRF-CEM leukemia and 96.2% in the experiment on MOLT-4 leukemia.

`COc1cccc(/C=C2\Oc3cc(OCCCN4CCCC4)ccc3C2=O)c1`: the growth in the experiment on HCT-15 colon is 19.3%; in the experiment with HT29 colon, 17.8%; in the experiment on SNB-19 CNS, 87.9%; with U251 CNS, 75.6%; with PC-3 prostate it was 69%; in the experiment with UACC-62 melanoma, 96.7%. The growth in the experiment with LOX IMVI melanoma is 20.6%; in the experiment with SK-MEL-28 melanoma, 100%; in the experiment on SK-MEL-2 melanoma it was 107%; with EKVX NSCLC, 85.3%; in the experiment on SN12C renal, 85.2%; in the experiment on UO-31 renal, 58.2%. Also, the growth was 93.3% in the experiment on TK-10 renal; 93% in the experiment with ACHN renal; 85.5% with CAKI-1 renal; 1.85% (active) with CCRF-CEM leukemia; 59.5% in the experiment on MOLT-4 leukemia.
